The values that follow come from the supplement of paper PMC10338343.

± gives the standard deviation.

For this test, the system named is MILI (PIWIL2) piRISC loaded with piRNA #1 (26 nt). The test can be described thus: pre-steady-state target cleavage rate (min^-1); guide: piRNA #1 5'p-UGAGGUAGUAGGUUGUAUAGUAUCCA; MIWI and MILI are mouse PIWI proteins and EfPiwi is from a freshwater sponge; tags in brackets are library labels; higher = faster piRNA-guided slicing of the target. The conditions noted are these: auxiliary factor: 500 nM mouse GTSF1. The essentials:
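In Cleave-'n-Seq, a transcribed, DNA-blocked target RNA library (0.1 nM) was combined with 1 nM active affinity-purified piRISC bearing one synthetic guide, with or without 500 nM GTSF1 partner protein. Reactions ran in HEPES–potassium acetate buffer at 33 °C for 0–8 or 0–960 min. Uncleaved targets were sequenced and normalised to depth and to weakly complementary targets, three trials were pooled, and k3 was capped at 0.0001 min^-1. The pre-steady-state cleavage rate was obtained by fitting a burst-and-steady-state model.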
With GGAGACCUAUGUAUACAACCUACAACCUGA, the “pre-steady-state target cleavage rate” value was determined as 0.0031 ± 0.0024.
With GGAGACCUAUGAAUACAACCUACUACCGUCA, the “pre-steady-state target cleavage rate” value came out at 0.00898 ± 0.0024.
Take GGAGACCUAUGUAUACUUCCUACUACCUCA: the “pre-steady-state target cleavage rate” value was determined as 0.0232 ± 0.005.
Regarding GGAGACCUAUGAAUACAACCUACUACAUCA, the “pre-steady-state target cleavage rate” value is 0.00323 ± 0.0026.
To GGAGACCUUACUUACAACCUACUACCUCA belongs 0.0198 ± 0.0056; to GGAGACCUAUGAUAUGUACCUACUAGCACA, less than 0.0001; to GGAGACCUAUGAAUAUAACCUACUACCUCA, 0.0081 ± 0.0024.
To GGAGACCUAUGAUAUGAACCUACUUACCUCA belongs less than 0.0001; to GGAGACCUAUGUUUACAACCUAGUACCUCA, 0.00404 ± 0.0027; to GGAGACCUAUGUAUACAACCUGCUACCUCA, 0.0059 ± 0.0023.
Regarding GGAGACCUAUCUAUACUUCCUACUACCUCA, the “pre-steady-state target cleavage rate” value was determined as 0.054 ± 0.013.
To GGAGACCUAUGAUAUGUUCCUACUAACUCA belongs less than 0.0001.
As to GGAGACCUAUGAUAUGAUCCUACUACCACA, the “pre-steady-state target cleavage rate” value is less than 0.0001.
With GGAGACCUAUGUAUUGAACCUACUACCUCA, the “pre-steady-state target cleavage rate” value is 0.00285 ± 0.0015.
For the sequence GGAGACCAUACUAUACUACCUACUACCUGA, the “pre-steady-state target cleavage rate” value was found to be 0.134 ± 0.019.
As for GGAGACCUAUGUAUACAACCAUACUACCUCA, the “pre-steady-state target cleavage rate” value came out at 0.00475 ± 0.0025.
With GGAGACCUAUGAUUACAACCUACUACCUACA, the “pre-steady-state target cleavage rate” value was determined as 0.00666 ± 0.0024.
On to GGAGACCUAUGAUAUCACCUACUACCUCA, for which the “pre-steady-state target cleavage rate” value was found to be 0.00625 ± 0.0026.
Regarding GGAGACCAUACAAUACAACCUACUUCCUCA, the “pre-steady-state target cleavage rate” value was found to be 0.125 ± 0.016.
In the case of GGAGACCUAUGUAUACAACGUAGUACCUCA, the “pre-steady-state target cleavage rate” value worked out at 0.0032 ± 0.0023.
Regarding GGAGACCUUACUAUACAACCUAGCUACCUCA, the “pre-steady-state target cleavage rate” value came to 0.0317 ± 0.0069.
Regarding GGAGACCUUACUAUAGAACGUACUACCUCA, the “pre-steady-state target cleavage rate” value is 0.0109 ± 0.0021.
On to GGAGACCUAUGAAUACAACCGUACUACCUCA, for which the “pre-steady-state target cleavage rate” value was found to be 0.00389 ± 0.003.
For GGAGACCUAUCUAUAUAACCUACUACCUCA, the “pre-steady-state target cleavage rate” value stood at 0.0723 ± 0.0089.
Take GGAGAGGAUACUAUACAACCUACGACCUCA: the “pre-steady-state target cleavage rate” value is 0.1 ± 0.013.
For GGAGACCUAACUAUACAACCUACUACCCUCA, the “pre-steady-state target cleavage rate” value was 0.185 ± 0.034.
GGAGACCUAUGAUAUGUUGCUUGAACCUCA: the “pre-steady-state target cleavage rate” value was less than 0.0001.
Under GGAGACCUAUGUAUACAACCUACCUACCUCA stands 0.0358 ± 0.0076; under GGAGACCUAUCUAUUCAACCUACUACCUCA, 0.108 ± 0.015; under GGAGACGUAUACUAUACAACCUACUACCUCA, 0.193 ± 0.013.
In the case of GGAGACCUAUGUUAACAACCUACUACCUCA, the “pre-steady-state target cleavage rate” value came to 0.0234 ± 0.0048.
In the case of GGAGACCUAUGAUUACAACCUACUACUCUCA, the “pre-steady-state target cleavage rate” value is 0.00541 ± 0.0034.
With GGAGACCUAUGUAUACAACCAACUACCUCA, the “pre-steady-state target cleavage rate” value turned out to be 0.0033 ± 0.002.
To GGAGACCUAACUAUACAACCUACUAUCCUCA belongs 0.177 ± 0.047; to GGAGUGGAUACUUUACAUCCUACUACCUCA, 0.253 ± 0.012.
Turning to GGAGACCUAAGUAUACAACGUACUACCUCA, the “pre-steady-state target cleavage rate” value was determined as 0.0111 ± 0.0021.
GGAGACCUAUCUAUACUACCUUCUACCUCA: the “pre-steady-state target cleavage rate” value stood at 0.00727 ± 0.003.
Under GGAGACCUAUGAUAUGUUGCUACUGACCUCA stands less than 0.0001.
Under GGAGACCUAUCUAUCACAACCUACUACCUCA stands 0.0519 ± 0.01; under GGAGACCUAUCUAUACAACCAACUACGUCA, 0.00385 ± 0.0021.
